From PubChem BioAssay
Activity calls are given as the source filed them.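 Rule for the calls, unless noted: active = z-score of at least 1.8 in each of two replicates, scored against plate mean and spread of sample wells; inactive = the rest.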

How the values were obtained:
[1] = MELAS cybrid and Rieske KO viability enhancers – cell-based, MELAS cybrids, Rieske KO mouse fibroblasts, CellTiter-Glo, primary screen (AID 1508586;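 active = mean z-score across replicates of 1.96 or higher in either the MELAS or the Rieske mutant cell line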;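 note: test concentration not given here; z relative to plate mean and SD of compound and empty wells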); details: low glucose
[2] = galactose survival enhancers in mitochondrial complex I cybrids – cell-based, galactose medium, ATP luminescence, primary screen (AID 1645843); details: complex I mutant cybrid cells, 72 h, stronger effect = higher value;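 note: positive z means more ATP and so rescue of galactose-driven cybrid death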
[3] = MELAS cybrid survival, CellTiter-Glo 48 h, stronger effect = higher value
[4] = Rieske KO mouse fibroblast survival, CellTiter-Glo 72 h

SMILES | z-score [1, 3] | z-score [1, 4] | z-score [2]
CCCCc1ncc(CN2CCc3c(cc(-c4ccncc4)c(=O)n3C/C=C/c3ccccc3)C2)[nH]1 | -0.405 (inactive) | -0.0119 | -0.41 (inactive)
CCn1nc(C(=O)N(C)Cc2ccco2)c2c1CCC(N(C)Cc1ccon1)C2 (configuration not stated) | -0.655 (inactive) | -0.252 | -1.03 (inactive)
COC(=O)c1c(NC(=O)c2cccnc2)c2cc(NCc3ccc4c(c3)CCO4)cnc2n1CC(C)C | -0.55 | 3.72 | -1.61 (inactive)
COc1cccc(COC2CN(Cc3ccccn3)C(=O)CN(C(=O)c3ccc(C)s3)C2)c1 (configuration not stated) | -0.406 (inactive) | 0.0344 | 0.91 (inactive)
Cc1cc(-c2cc3c(n(C)c2=O)CCN(Cc2c(C)nc4sccn24)C3)ccc1F | -0.189 (inactive) | 0.11 | 0.27 (inactive)
CCc1nc(Cn2c3c(cc(-c4ccccc4C)c2=O)CN(Cc2ccc(O)c(Cl)c2)CC3)no1 | -0.286 (inactive) | -0.271 | 0.44 (inactive)
O=C(c1nn(Cc2ccncc2)c2c1CN(Cc1ccsc1)CC2)N1CCCC1 | -0.1 (inactive) | 0.631 | 0.36 (inactive)
CN(C)C1CCN(C(=O)c2cc(-c3ccccc3)cc(S(=O)(=O)N3CCSCC3)c2)C1 (configuration not stated) | 0.666 (inactive) | 0.00446 | 0.465 (inactive)
Cn1c2c(cc(-c3ccc(OC(F)(F)F)cc3)c1=O)CN(C(=O)C1CC(=O)c3ccccc31)CC2 (configuration not stated) | 0.0877 (inactive) | 0.643 | 0.305 (inactive)
CC(C)CCNc1cc(C(=O)NCCn2ccnc2)cc(S(=O)(=O)Nc2ccccc2)c1 | -0.318 (inactive) | -0.223 | -0.47 (inactive)
O=C(NCCn1ccnc1)c1cc(NCC2CC2)cc(S(=O)(=O)N2CCCC2)c1 | -0.151 (inactive) | 0.62 | 1.69 (inactive)
CN(C)C(=O)c1nn(Cc2ccccc2)c2c1CN(C(=O)C1CC(=O)Nc3ccccc31)CC2 (configuration not stated) | -0.404 (inactive) | -0.253 | 0.725 (inactive)
O=C(NCCn1ccnc1)c1cc(NCC2CC=CCC2)cc(S(=O)(=O)N2CCCC2)c1 (configuration not stated) | -0.174 (inactive) | -0.234 | -0.94 (inactive)
CCCc1c(C(=O)N[C@H]2C[C@H]3C(=O)N[C@H](Cc4ccc(O)cc4)C(=O)N3C2)cnn1-c1ccccc1 | -0.275 (inactive) | -0.357 | -1.02 (inactive)
COc1ccc(CCn2nc(C(=O)N(C)C)c3c2CCN(C(=O)c2csc4c2CCCC4)C3)cc1 | -0.0604 (inactive) | -0.104 | 1.47 (inactive)
Cc1ccc(C(C)CCN2CCc3c(c(C(=O)N4CCC(O)CC4)nn3CCc3ccccc3)C2)o1 (configuration not stated) | -0.676 (inactive) | -0.539 | 0.6 (inactive)
CN(C)c1ncc(CN2CCc3c(cc(Cc4ccccc4)c(=O)n3Cc3ccc(F)cc3)C2)s1 | -0.5 (inactive) | 0.0943 | -0.525 (inactive)
CN(Cc1ccco1)C(=O)c1nn(C)c2c1CC(N1CCOc3ccc(Cl)cc3C1)CC2 (configuration not stated) | -0.11 (inactive) | 0.109 | -0.61 (inactive)
CN(C)c1cccc(NC(=O)c2cc(NCc3cnn(C)c3)cc(S(=O)(=O)N3CCCC3)c2)c1 | -0.28 (inactive) | -0.862 | 0.265 (inactive)
COc1ccc(CN2CC(OCc3cccnc3)CN(C(=O)C3=NN(C)C(=O)CC3)CC2=O)cc1 (configuration not stated) | -0.43 (inactive) | -0.34 | 1.23 (inactive)
O=C(Cn1cnnn1)N1CC(=O)N(C2CCCCC2)CC(OCc2ccccc2)C1 (configuration not stated) | -0.326 (inactive) | 0.527 | 0.21 (inactive)
CN(C)CCCNC(=O)[C@@H]1C[C@H](CN2CCOCC2)CN(Cc2ccc3ccccc3c2)C1 | -0.234 (inactive) | -0.142 | 0.05 (inactive)

SMILES | z-score [1, 3] | z-score [1, 4] | z-score [2]
Cc1nnc(CN(C)C(=O)c2cc(-c3ccc(C)s3)cc(S(=O)(=O)N3CCOCC3)c2)o1 | -0.234 (inactive) | -0.11 | 0.29 (inactive)
CC(C)CCNc1cc(C(=O)NCCCn2ccnc2)cc(S(=O)(=O)N2CCCC2)c1 | 0.646 (inactive) | -0.386 | -0.97 (inactive)
C[C@@H](OCc1ccccc1)[C@@H]1NC(=O)[C@H]2CN(C(=O)Oc3ccccc3)CCN2C1=O | -0.153 (inactive) | -0.114 | -1.46 (inactive)
CC(C)C[C@@H]1NC(=O)[C@H]2CN(S(=O)(=O)c3cccc4ccccc34)CCN2C1=O | -0.496 (inactive) | -0.159 | -0.92 (inactive)
COc1ccc(CNC(=O)c2cc(NCc3nc[nH]c3C)cc(S(=O)(=O)N3CCCC3)c2)cc1 | -0.477 (inactive) | -0.812 | 0.755 (inactive)
Cc1ncsc1CCn1nc(C(=O)NC2CC2)c2c1CCN(C(=O)C1Cc3ccccc3O1)C2 (configuration not stated) | -0.25 | 4.81 | -0.18 (inactive)
COC(=O)CN1C(=O)N(CCc2ccccc2)C2(CCN(Cc3ccc4c(c3)OCCO4)CC2)C1=O | -0.212 (inactive) | -0.109 | 1.24 (inactive)
COC(=O)c1c(NC(=O)c2ccoc2)c2cc(NC3CCSCC3)cnc2n1CC(C)C | -0.463 (inactive) | -0.31 | 0.98 (inactive)
O=C(NCc1ccccn1)c1cc(NCC2CC2)cc(S(=O)(=O)N2CCCC2)c1 | -0.201 (inactive) | -0.67 | 0.59 (inactive)
CC(C)NS(=O)(=O)c1cc(NC2CCCCC2)cc(C(=O)NC2Cc3ccccc3C2)c1 | -0.22 (inactive) | -0.431 | -0.045 (inactive)
CC(C)CNC(=O)[C@@H]1C[C@H](CN2CCOCC2)CN(Cc2ccc(O)cc2)C1 | -0.104 (inactive) | -0.186 | -0.31 (inactive)
COc1ccccc1CNC1CCc2c(c(C(=O)N3CCc4ccccc4C3)nn2C)C1 (configuration not stated) | -0.107 (inactive) | -0.0135 | 0.07 (inactive)
Cn1nc(C(=O)N2CCCCC2)c2c1CCC(NCC1(c3ccccc3)CCOCC1)C2 (configuration not stated) | 0.135 (inactive) | 0.153 | -0.59 (inactive)
Cc1cnc(CNC(=O)c2cc(-c3ccccc3)cc(S(=O)(=O)N3CCN(C)CC3)c2)cn1 | 0.213 (inactive) | -0.355 | -0.045 (inactive)
CCOC(=O)c1nn(Cc2ccc(OC)cc2)c2c1CN(C(=O)CSc1ncccn1)CC2 | -0.668 (inactive) | -0.456 | 0.665 (inactive)
CCOC(=O)N1CCC(N2CCc3c(cc(-c4cccc(OC)c4OC)c(=O)n3CC3CC3)C2)CC1 | -0.362 (inactive) | -0.0606 | -0.36 (inactive)
CC(C)C[C@H]1C(=O)N2CCN(Cc3cccc4ncccc34)C[C@@H]2C(=O)N1C | -0.521 (inactive) | -0.107 | -0.23 (inactive)
Cn1ccnc1CN1C[C@@H](CN2CCOCC2)C[C@@H](C(=O)N2CCCC2)C1 | 0.188 (inactive) | 0.125 | -0.64 (inactive)
COc1ccc(C(=O)N2CCN3C(=O)[C@H](COCc4ccccc4)NC(=O)[C@H]3C2)cc1 | 1.06 (inactive) | -0.655 | -0.43 (inactive)
Cc1csc(-c2cc(C(=O)NCCN3CCCCC3)cc(S(=O)(=O)N3CCOCC3)c2)c1 | 0.0708 (inactive) | -0.233 | -0.485 (inactive)
O=C1N[C@@H](COCc2ccccc2)C(=O)N2C[C@@H](NCc3cnn(-c4cccc(F)c4)c3)C[C@@H]12 | 1.94 (inactive) | -0.436 | -0.845 (inactive)
O=C(CC1=CCCCC1)N1CCc2c(cc(-c3cccc(F)c3)c(=O)n2CCN2CCCCC2)C1 | -0.288 (inactive) | -0.152 | 0.55 (inactive)

SMILES | z-score [1, 3] | z-score [1, 4] | z-score [2]
COc1cccc2ccc(CN3CCC4(CC3)C(=O)N(CCc3ccccc3)C(=O)N4C)nc12 | -0.413 (inactive) | 1.51 | 0.055 (inactive)
O=C1N[C@@H](Cc2c[nH]c3ccccc23)C(=O)N2C[C@@H](NCc3ccccc3Cl)C[C@@H]12 | -0.311 (inactive) | 0.134 | -0.945 (inactive)
O=C1N[C@H](Cc2ccc(O)cc2)C(=O)N2CCN(C(=O)c3cccc4ccccc34)C[C@H]12 | 0.285 (inactive) | -0.378 | -0.195 (inactive)
CCc1nc(CNc2cc(C(=O)Nc3ccc4c(c3)CCC4)cc(S(=O)(=O)NC)c2)c(C)[nH]1 | -0.12 (inactive) | -0.343 | 0.065 (inactive)
C=CCn1nc(C(=O)N2CCCC2)c2c1CCC(NCc1ccccc1OC(F)(F)F)C2 (configuration not stated) | 0.124 (inactive) | 0.327 | -0.3 (inactive)
CC(C)Cn1nc(C(=O)N2CCOCC2)c2c1CCC(NCc1ccc(F)cc1)C2 (configuration not stated) | 0.123 (inactive) | -0.12 | 0.625 (inactive)
CN(Cc1nc(-c2ccccc2)cs1)C1CCc2c(c(C(=O)N3CCSCC3)nn2C)C1 (configuration not stated) | 0.0592 (inactive) | 0.0851 | 0.7 (inactive)
Cc1csc(-c2cc(C(=O)N(C)C3CCN(C)CC3)cc(S(=O)(=O)N3CCOCC3)c2)c1 | -0.654 (inactive) | -0.32 | 0.47 (inactive)
COC(=O)c1c(NC(=O)c2ccoc2)c2cc(NC(C)CSC)cnc2n1Cc1ccccc1 (configuration not stated) | -1.27 (inactive) | 0.841 | -1.28 (inactive)
CC(C)[C@@H]1NC(=O)[C@@H]2C[C@H](NC(=O)OCc3ccccc3)CN2C1=O | -0.138 (inactive) | -0.152 | -1.16 (inactive)
C[C@@H](O)[C@@H]1NC(=O)[C@@H]2C[C@H](NCc3cc4ccccc4s3)CN2C1=O | -0.64 (inactive) | -0.73 | -0.615 (inactive)
CCOC(=O)c1nn(CCc2ccc(OC)cc2)c2c1CN(Cc1cccn1-c1ccccn1)CC2 | -0.341 (inactive) | 0.052 | -1.34 (inactive)
CCCCNC(=O)[C@@H]1C[C@H](CN2CCOCC2)CN(Cc2ccc(O)cc2)C1 | 1.06 (inactive) | -0.315 | 0.115 (inactive)
CCN(CC)C(=O)c1cc(-c2ccc(C)s2)cc(S(=O)(=O)N2CCOCC2)c1 | -0.0477 (inactive) | 0.74 | -0.44 (inactive)
Cc1ccc(-c2cc(C(=O)N3CCC[C@H]3CO)cc(S(=O)(=O)N3CCOCC3)c2)s1 | -0.348 (inactive) | 1.18 | -0.415 (inactive)
Cc1noc(C)c1CC(=O)N1CCc2c(c(C(=O)N3CCOCC3)nn2CCCc2ccccc2)C1 | 0.975 (inactive) | -0.571 | -0.895 (inactive)
O=C(c1nn(Cc2ccccn2)c2c1CN(C/C=C/c1ccco1)CC2)N1CCc2ccccc2C1 | -0.442 (inactive) | -0.213 | -0.345 (inactive)
CN1CCN(S(=O)(=O)c2cc(C(=O)NCC3CCCO3)cc(-c3ccccc3)c2)CC1 (configuration not stated) | 0.139 (inactive) | 0.37 | -0.515 (inactive)
Cc1cc(-c2cc3c(n(Cc4cccnc4)c2=O)CCN(C(=O)c2n[nH]c4c2CCC4)C3)ccc1F | -0.505 | 4.42 | -1.53 (inactive)
CC(C)CN1CC(OCc2cccc(F)c2)CN(C(=O)Cn2cnc3ccccc3c2=O)CC1=O (configuration not stated) | -0.0292 (inactive) | 0.00727 | -0.43 (inactive)
